Consider 7 compounds from PubChem BioAssay (Tox21).

Values joined by “and” are separate entries in the source; they are usually repeats but may differ in a detail not shown here. Identical values can stand only once. Records with an inconclusive call do not appear. Where a structure was tested more than once in an assay, its records may differ in their call. Active and inactive are the calls of the source. Calls follow the shape of the dose curve; as a rule, active = well fitted curve in the direction sought with a large enough effect in the repeat runs; inconclusive = weak or mixed curves; inactive = no such curve, though single readings can be large; an effect the other way counts as inactive or inconclusive.

Experiment [1] can be described thus: A CellTox Green Cytotoxicity Assay to monitor cytotoxicity in HEK293 cells - 40 hour (AID 1224871). Also: nearly all actives have a fitted effect of over 45% in size. Also: potency is read from the fitted curve at half-maximal effect. As to cytotoxicity increase: % is scaled to controls: 0 for no effect and ±100 for the full control effect. Put shortly:
(§1)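 HEK293 cells, 600/well, were preincubated 5 hours and then exposed to compounds at 37 C for up to 40 hours. A cell-impermeant cyanine dye staining dead-cell DNA was read by fluorescence at 0, 8, 16, 24, 32 and 40 h time points.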

Experiment [2] in a line: qHTS RealTime-Glo MT Cell Viability Assay in HEK293 cells - 16 hour (AID 1224872). Also: nearly all actives have a fitted effect of over 50% in size. Also: potency is read from the fitted curve at half-maximal effect. As to activity change, negative = cytotoxicity: top concentration of the series differs between compounds; % is scaled to controls: 0 for no effect and ±100 for the full control effect. Put shortly:
(§2)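 HEK293 cells were seeded at 600 cells/well together with NanoLuc luciferase and cell-permeant prosubstrate, preincubated 5 h at 37 C/5% CO2, then given compound in DMSO by pintool. Luminescence from viable-cell prosubstrate reduction was read repeatedly over 40 h.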

Experiment [3] in a line: A CellTox Green Cytotoxicity Assay to monitor cytotoxicity in HEK293 cells - 24 hour (AID 1224875). Also: nearly all actives have a fitted effect of over 45% in size. Also: potency is read from the fitted curve at half-maximal effect. As to activity change: series mostly up to about 77 µM; % is scaled to controls: 0 for no effect and ±100 for the full control effect. The gist of the method:
as §1

Experiment [4] is described as follows: A CellTox Green Cytotoxicity Assay to monitor cytotoxicity in HepG2 cells - 24 hour (AID 1224878). Also: nearly all actives have a fitted effect of over 45% in size. Also: potency is read from the fitted curve at half-maximal effect. The gist of the method:
(§3)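 HepG2 cells, 600/well, preincubated 5 h with CellTox Green dye, then exposed to Tox21 compounds in DMSO at 37 C for up to 40 h. Dead-cell DNA fluorescence read at the indicated time point.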

Experiment [5] is described as follows: A CellTox Green Cytotoxicity Assay to monitor cytotoxicity in HepG2 cells - 40 hour (AID 1224879). Also: nearly all actives have a fitted effect of over 40% in size. Also: potency is read from the fitted curve at half-maximal effect. Put shortly: as §3
A short description of experiment [6]: A CellTox Green Cytotoxicity Assay to monitor cytotoxicity in HepG2 cells - 32 hour (AID 1224883). Also: nearly all actives have a fitted effect of over 50% in size. Also: potency is read from the fitted curve at half-maximal effect. The gist of the method:
as §3

Experiment [7] is described as follows: qHTS RealTime-Glo MT Cell Viability Assay in HEK293 cells - 24 hour (AID 1224886). Also: nearly all actives have a fitted effect of over 50% in size. Also: potency is read from the fitted curve at half-maximal effect. The gist of the method:
as §2

A short description of experiment [8]: qHTS RealTime-Glo MT Cell Viability Assay in HEK293 cells - 8 hour (AID 1224887). Also: nearly all actives have a fitted effect of over 50% in size. Also: potency is read from the fitted curve at half-maximal effect. Put shortly:
(§4)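 600 cells/well were plated with the nonlytic NanoLuc/prosubstrate reagent, pre-incubated 5 h, then given 23 nL of compound in DMSO. Incubation at 37 C for 40 h, with luminescence from viable-cell-reduced substrate read repeatedly from 0 h.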

A short description of experiment [9]: A CellTox Green Cytotoxicity Assay to monitor cytotoxicity in HEK293 cells - 16 hour (AID 1224888). Also: nearly all actives have a fitted effect of over 35% in size. Also: potency is read from the fitted curve at half-maximal effect. Put shortly: as §1
The nature of experiment [10]: A CellTox Green Cytotoxicity Assay to monitor cytotoxicity in HepG2 cells - 16 hour (AID 1224876). Also: nearly all actives have a fitted effect of over 45% in size. Also: potency is read from the fitted curve at half-maximal effect. As to cytotoxicity increase: % is scaled to controls: 0 for no effect and ±100 for the full control effect. The gist of the method:
as §3

The nature of experiment [11]: qHTS RealTime-Glo MT Cell Viability Assay in HEK293 cells - 0 hour (AID 1224880). Put shortly:
as §4

Experiment [12] can be described thus: A CellTox Green Cytotoxicity Assay to monitor cytotoxicity in HEK293 cells - 32 hour (AID 1224881). Also: nearly all actives have a fitted effect of over 40% in size. Also: potency is read from the fitted curve at half-maximal effect. The gist of the method:
as §1

Experiment [13] is described as follows: A CellTox Green Cytotoxicity Assay to monitor cytotoxicity in HepG2 cells - 0 hour (AID 1224882). Also: nearly all actives have a fitted effect of over 35% in size. Also: potency is read from the fitted curve at half-maximal effect. The gist of the method: as §3
Experiment [14] in a line: A CellTox Green Cytotoxicity Assay to monitor cytotoxicity in HEK293 cells - 8 hour (AID 1224884). Also: % is scaled to controls: 0 for no effect and ±100 for the full control effect; nearly all actives have a fitted effect of over 35% in size. The gist of the method:
as §1

The nature of experiment [15]: qHTS RealTime-Glo MT Cell Viability Assay in HepG2 cells - 0 hour (AID 1224889). The gist of the method:
(§5)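 HepG2 cells were seeded at 600 cells/well together with NanoLuc luciferase and a cell-permeant prosubstrate, preincubated 5 h at 37 C/5% CO2, then pin-dosed with compounds in DMSO. Nonlytic luminescence from viable cells was read at each time point.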

Experiment [16] can be described thus: A CellTox Green Cytotoxicity Assay to monitor cytotoxicity in HepG2 cells - 8 hour (AID 1224890). Also: nearly all actives have a fitted effect of over 45% in size. Also: potency is read from the fitted curve at half-maximal effect. Put shortly:
as §3

Experiment [17] can be described thus: qHTS RealTime-Glo MT Cell Viability Assay in HepG2 cells - 32 hour (AID 1224877). Also: % is scaled to controls: 0 for no effect and ±100 for the full control effect; nearly all actives have a fitted effect of over 55% in size. The gist of the method:
as §5

Experiment [18] can be described thus: qHTS RealTime-Glo MT Cell Viability Assay in HepG2 cells - 16 hour (AID 1224885). The gist of the method:
as §5

A short description of experiment [19]: qHTS RealTime-Glo MT Cell Viability Assay in HepG2 cells - 8 hour (AID 1224873). Also: % is scaled to controls: 0 for no effect and ±100 for the full control effect; nearly all actives have a fitted effect of over 55% in size. Put shortly: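 HepG2 cells (600/well) mixed with RealTime-Glo MT reagent, settled 5 h at 37 C/5% CO2 before compound addition. Nonlytic NanoLuc luminescence from viable-cell prosubstrate reduction read repeatedly during 40 h treatment at 37 C.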
The nature of experiment [20]: qHTS RealTime-Glo MT Cell Viability Assay in HEK293 cells - 40 hour (AID 1224874). The following applies: RealTime-Glo luminescence; max response: stronger effect = lower value. Put shortly: as §4

Take `CCOc1nc2cccc(C(=O)OC(C)OC(=O)OC3CCCCC3)c2n1Cc1ccc(-c2ccccc2-c2nn[nH]n2)cc1` (stereo unspecified): the Potency in [1] is 30.9 µM (active); in experiment [2], 11 µM (active); in experiment [3], 34.6 µM (active); in experiment [4] it was 43.6 µM (active); in experiment [5] it was 43.6 µM (active); in experiment [6], 43.6 µM (active). For the same compound, the Potency was 9.76 µM (active) in experiment [7], 8.7 µM (active) in experiment [8] and 34.6 µM (active) in experiment [9].
As for `O=C(OC[C@H]1O[C@@H](OC(=O)c2cc(O)c(O)c(OC(=O)c3cc(O)c(O)c(O)c3)c2)[C@H](OC(=O)c2cc(O)c(O)c(OC(=O)c3cc(O)c(O)c(O)c3)c2)[C@@H](OC(=O)c2cc(O)c(O)c(OC(=O)c3cc(O)c(O)c(O)c3)c2)[C@@H]1OC(=O)c1cc(O)c(O)c(OC(=O)c2cc(O)c(O)c(O)c2)c1)c1cc(O)c(O)c(OC(=O)c2cc(O)c(O)c(O)c2)c1`, the cytotoxicity increase in experiment [1] was -40.6% [at 15.8 µM] (inactive); in [10] it was -47.1% [at 15.8 µM] (inactive); in experiment [5], -56% [at 15.8 µM] (inactive); in [12], -42.7% [at 15.8 µM] (inactive); in experiment [6], -61.4% [at 15.8 µM] (inactive); in [14], -34.5% [at 15.8 µM] (inactive). Further, the cytotoxicity increase in experiment [16] is -46.2% [at 15.8 µM] (inactive). For the same compound, the activity change, negative = cytotoxicity is -9.99% [at 15.8 µM] (inactive) in [2]; -3.48% [at 15.8 µM] (inactive) in [11]; -14.1% [at 15.8 µM] (inactive) in experiment [7]; -15.8% [at 15.8 µM] (inactive) in experiment [8]; -17.5% [at 15.8 µM] (inactive) in experiment [15]. Besides, the activity change in experiment [3] is -38.6% [at 15.8 µM, stronger effect = higher value] (inactive); in experiment [9], -38.7% [at 15.8 µM, stronger effect = higher value] (inactive). Further, the cytotoxicity in experiment [4] was -52.4% [at 15.8 µM] (inactive); in experiment [13] it was -19.7% [at 15.8 µM] (inactive).
With `CC1=NC(C)OC1C` (stereo unspecified), the Potency result in [1], in experiment [2], in experiment [3], in [10], in experiment [17] and in experiment [4] was “inactive” in each case. Moreover, the Potency result in experiment [5], in experiment [11], in experiment [12], in experiment [13], in [6] and in [14] was “inactive” throughout. In addition, the Potency entry in [18], in experiment [8], in [9], in [15] and in [16] was “inactive” throughout.
For the compound `CC[C@@]1(O)C(=O)OCc2c1cc1n(c2=O)Cc2cc3c(CN(C)C)c(O)ccc3nc2-1`, the Potency in experiment [1] was 21.3 µM (active); in [20] it was 0.0756 µM (active); in [3], 23.9 µM (active); in experiment [10] it was 21.3 µM (active); in [4], 10.7 µM (active); in [5], 7.56 µM (active). For the same compound, the Potency was 23.9 µM (active) in experiment [12]; 23.9 µM (active) in experiment [13]; 8.49 µM (active) in [6]; 0.0849 µM (active) in [7]; 26.8 µM (active) in [9]; 23.9 µM (active) in [16]. Besides, the Potency entry in [19], in experiment [11], in experiment [18] and in experiment [8] was “inactive” each time.
Take `Oc1ccc2cc(SSc3ccc4cc(O)ccc4c3)ccc2c1`: the Potency in [1] was 49 µM (active) and 24.5 µM (active); in experiment [2], 49 µM (active); in experiment [20], 55 µM (active); in experiment [5], “inactive and 21.9 µM (active)”; in experiment [7] it was 49 µM (active); in [8], 39 µM (active). For the same compound, the Potency result in [10], in [17], in experiment [4], in experiment [11], in experiment [13] and in experiment [6] was “inactive” in each case. Besides, the Potency entry in [18], in [15] and in [16] was “inactive” throughout.
For `OCCCCCCCCCCCCBr`, the Potency entry in experiment [1], in experiment [19], in experiment [3], in experiment [10], in [17] and in [4] was “inactive” in each case. Further, the Potency entry in [11], in [12], in experiment [13], in experiment [6], in [14] and in experiment [18] was “inactive” in each case. The Potency result in experiment [8], in [9] and in experiment [16] was “inactive” throughout. In addition, the Potency in experiment [20] and in experiment [5] was 11.1 µM (active) throughout.
On to `Cn1cc(C(=O)[C@@H]2CCc3nc[nH]c3C2)c2ccccc21`, for which the Potency entry in experiment [1], in experiment [19], in experiment [3], in experiment [10], in experiment [17] and in experiment [4] was “inactive” throughout. The Potency result in [5], in experiment [11], in experiment [12], in experiment [13], in experiment [6] and in [14] was “inactive” throughout. In addition, the Potency result in experiment [18], in experiment [9], in [15] and in experiment [16] was “inactive” throughout.
